{"source": "PubChem BioAssay AID463190", "about": "(Sanford-Burnham Center for Chemical Genomics, 2010)", "note": "The whole screen tested about 330,000 compounds, of which about 7,300 (2.2%) were called active. The sample as a whole holds a higher share of actives than the screen did. A number with no mark means an inactive call.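 How the source made its calls: active means inhibition of at least 40%; inactive means the rest.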", "data": [{"assay": "growth inhibitors of tim10-1 mutant yeast, primary screen, luminescence, uHTS (AID 463190);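 further: mutant grown at 25 °C; 0% = DMSO wells with yeast and 100% = wells holding no yeast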", "conditions": "S. cerevisiae tim10-1 ts strain growth, BacTiter-Glo, 24 h; at 20 µM; stronger effect = higher value", "values": [{"compound": "CCOc1ccc(CCNC(=O)COC(=O)c2c(OC)cccc2OC)cc1OCC", "inhibition": "8.9%"}, {"compound": "CC1=C(C(N)=O)C(c2ccc(F)cc2)n2nc(CCCO)nc2N1", "note": "(stereo not drawn)", "inhibition": "15.6%"}, {"compound": "O=C(O)c1cccc(S(=O)(=O)N2CC=C(c3ccccc3)CC2)c1", "inhibition": "13.4%"}, {"compound": "O=C1C=C(c2cc(C(F)(F)F)cc(C(F)(F)F)c2)C[C@@H](c2ccc3c(c2)OCO3)C1", "inhibition": "-2.52%"}, {"compound": "O=S(=O)(Nc1ccc(O)c2ccccc12)c1ccc(OC(F)(F)F)cc1", "inhibition": "42.5% (active)"}, {"compound": "Fc1ccc(N2CCN(Cc3cnc(Oc4ccc(Br)cc4)s3)CC2)cc1", "inhibition": "42.4% (active)"}, {"compound": "Cc1ccc2nc(N(CCN(C)C)C(=O)C3=COCCO3)sc2c1", "inhibition": "44.8% (active)"}, {"compound": "N/C(=N\\OC(=O)c1cc(-c2ccccc2)nc2ccccc12)c1ccncc1", "inhibition": "57.4% (active)"}, {"compound": "CCS(=O)(=O)c1cc([N+](=O)[O-])c(Sc2ccccc2N)s1", "inhibition": "7.45%"}, {"compound": "CCc1nnc(NC(=O)CSc2nnc(-c3ccncc3)n2Cc2ccccc2)s1", "inhibition": "10.1%"}, {"compound": "FC(F)(F)c1ccc(CN2C[C@@H]3C(c4ccccc4)C4(c5ccccc5)CC3(C4)[C@H]2c2ccccc2)cc1", "note": "(stereo partly drawn)", "inhibition": "28.9%"}, {"compound": "Cc1ccsc1C(=O)NCCc1ccco1", "inhibition": "-19%"}, {"compound": "CCc1cccc(CC)c1NC(=S)Nc1ccc2cn[nH]c2c1", "inhibition": "18.2%"}, {"compound": "CCn1c(Cc2ccccc2)nnc1SCc1nc2ccccc2c(=O)[nH]1", "inhibition": "8.33%"}, {"compound": "Cn1ncc(Br)c1C(=O)NCc1cccs1", "inhibition": "1.74%"}, {"compound": "CC(=NCc1ccco1)c1c(C(F)(F)F)[nH]n(-c2nc3ccccc3s2)c1=O", "inhibition": "75.2% (active)"}, {"compound": "Brc1ccc(-c2noc(-c3ccccc3)n2)o1", "inhibition": "11.2%"}, {"compound": "O=C(NCC1CCCO1)c1cc2c(s1)CCCC2", "note": "(stereo not drawn)", "inhibition": "-4.36%"}, {"compound": "Cc1ccc(S(=O)(=O)N2CCC(C(=O)NCCC3=CCCCC3)CC2)cc1C", "inhibition": "-3%"}, {"compound": "CC(=O)c1cccc(NC(=O)C2CCCN(S(=O)(=O)c3cccc4nonc34)C2)c1", "note": "(stereo not drawn)", "inhibition": "-2.16%"}, {"compound": "CC(C)CCN1CCC(C)(NC(=O)c2ccccc2)C1=O", "note": "(stereo not drawn)", "inhibition": "10.4%"}, {"compound": "CCOC(=O)c1[nH]c2c(c1-c1ccccc1)C(=O)CC(c1ccc(Cl)cc1)C2", "note": "(stereo not drawn)", "inhibition": "11.7%"}, {"compound": "Cc1ccc(C(C)C)cc1OCC(=O)Nc1ccccc1N1CCCC1", "inhibition": "-15.9%"}, {"compound": "COC(=O)NC1(C(F)(F)F)NC(=O)N(C2CCCCC2)C1=O", "note": "(stereo not drawn)", "inhibition": "-0.477%"}, {"compound": "CCOC(=O)c1sc(N)c(C#N)c1COC(=O)C1=COCCO1", "inhibition": "9.07%"}, {"compound": "COC(=O)C1(CCSC)NC(c2ccc(OC)cc2OC)C2C(=O)N(c3cccc(C(C)=O)c3)C(=O)C21", "note": "(stereo not drawn)", "inhibition": "8.92%"}, {"compound": "Cn1sc(=O)c2cc(S(=O)(=O)NC3CC3)ccc21", "inhibition": "22.8%"}, {"compound": "CN(C)CCN(C(=O)C1CCCCC1)c1nc2cc3c(cc2s1)OCO3", "inhibition": "16.1%"}, {"compound": "CN1CCN(c2cc(=O)n(-c3ccc(Cl)cc3)c(=O)[nH]2)CC1", "inhibition": "-20.5%"}, {"compound": "Cc1ccc(Sc2cc(N3CCOCC3)nc(-c3ccccc3)n2)cc1", "inhibition": "20.9%"}, {"compound": "COCC1CCN(C(=O)C2CCC(=O)N(CC3CCCCC3)C2)CC1", "note": "(stereo not drawn)", "inhibition": "-9.11%"}, {"compound": "COc1cccc2c1OCC1COc3c(c(=O)n(C)c(=O)n3C)C21", "note": "(stereo not drawn)", "inhibition": "-6.86%"}, {"compound": "CCn1c(=O)c([N+](=O)[O-])c(NCc2ccc3c(c2)OCO3)c2ccccc21", "inhibition": "2.3%"}, {"compound": "O=C1c2cccc(OCC(=O)N3N=C(c4cccs4)CC3c3ccc(F)cc3)c2CCN1Cc1ccccc1", "note": "(stereo not drawn)", "inhibition": "19.6%"}, {"compound": "O=C(/C=C/c1ccccc1)N/C(=C/c1ccccc1)C(=O)Nc1ccccc1O", "inhibition": "32.3%"}, {"compound": "O=C(O)CCCCCCCCc1cn(CN2C(=O)c3ccccc3C2=O)nn1", "inhibition": "-13.2%"}, {"compound": "CC(=O)C1=C(O)C(=O)N(c2cccnc2)C1c1ccc([N+](=O)[O-])cc1", "note": "(stereo not drawn)", "inhibition": "0.316%"}, {"compound": "Cc1ccc(C(=O)O/N=C(\\N)c2ccccn2)cc1Cl", "inhibition": "26.8%"}, {"compound": "COc1ccc(NC(=O)c2cc3nc(-c4ccccc4)cc(C)n3n2)cc1OC", "inhibition": "51.1% (active)"}, {"compound": "CC(C)Oc1ccc(Cc2n[nH]c(=S)n2Cc2ccccc2)cc1Cl", "inhibition": "-6.21%"}, {"compound": "Cc1cc(N=Nc2ccc3ccccc3c2)ccc1O", "inhibition": "57.7% (active)"}, {"compound": "Cc1ccc(/C=C/C(=O)O)cc1S(=O)(=O)N1CCC(Cc2ccccc2)CC1", "inhibition": "-0.486%"}, {"compound": "CCOC(=O)C1(S(=O)(=O)c2ccccc2)CCN(Cc2ccccc2)CC1", "inhibition": "41.1% (active)"}, {"compound": "O=C(CN1C(=O)c2ccccc2S1(=O)=O)NC1CCCCC1", "inhibition": "7.88%"}, {"compound": "COCCNC(=O)CSc1nc2c(n1-c1ccccc1)CCCC2", "inhibition": "12%"}, {"compound": "Cc1ccc(C)c(N2CCN(C(=O)CCc3nc(-c4cccc(C(F)(F)F)c4)no3)CC2)c1", "inhibition": "17.8%"}, {"compound": "CCN1CCN(c2nc(Nc3cccc(F)c3)nc(N)c2[N+](=O)[O-])CC1", "inhibition": "9.58%"}, {"compound": "COc1ccc(C(=O)OCC(=O)c2cc(C)n(CC3CCCO3)c2C)cc1[N+](=O)[O-]", "note": "(stereo not drawn)", "inhibition": "44.5% (active)"}, {"compound": "COc1cc(Cl)c(C)cc1NC(=O)[C@@H]1CCCN1C(=O)c1cccs1", "inhibition": "31.3%"}, {"compound": "COc1ccc(Cl)cc1NC(=O)CN1CCN(C(=O)N2CCOCC2)CC1", "inhibition": "1.52%"}, {"compound": "NC(=O)C1=C[C@@H](c2ccc3c(c2)OCO3)C[C@@H](OCCCCO)O1", "inhibition": "-9.86%"}, {"compound": "COC(=O)c1c(-c2cccs2)csc1NC(=O)CSc1ncnc2sc(C)c(C)c12", "inhibition": "17.6%"}, {"compound": "CC(C)(C)c1ccc(C(=O)NNC(=O)Cc2ccccc2)cc1", "inhibition": "-12.1%"}, {"compound": "O=C(NCc1ccco1)c1nc2ncccn2n1", "inhibition": "1.9%"}, {"compound": "Oc1c(C(c2ccccn2)N2CCOCC2)ccc2cccnc12", "note": "(stereo not drawn)", "inhibition": "43.7% (active)"}, {"compound": "COc1cc(C=NNC(=O)c2cccnc2)ccc1OC(=O)c1ccccc1F", "inhibition": "4.11%"}, {"compound": "O=C(COc1ccccc1Cl)N1N=C(c2cccs2)CC1c1ccco1", "note": "(stereo not drawn)", "inhibition": "40.8% (active)"}, {"compound": "CC1CCCC(C)N1C(=O)CN1CCN(c2nc(-c3ccc(F)cc3)cs2)CC1", "note": "(stereo not drawn)", "inhibition": "56.2% (active)"}, {"compound": "COc1ccc(Oc2cn[nH]c2-c2ccc(OC)cc2O)cc1", "inhibition": "50.1% (active)"}, {"compound": "Cc1cnc(C(=O)Oc2cccc(Cl)c2Cl)cn1", "inhibition": "-10.1%"}, {"compound": "CCOc1ccccc1NC(=O)Cn1nnc(C(=O)NCc2cccs2)c1N", "inhibition": "10.5%"}, {"compound": "O=C(CC1(O)C(=O)N(CN2CCOCC2)c2ccccc21)c1ccccc1", "note": "(stereo not drawn)", "inhibition": "15.9%"}, {"compound": "Cc1oc(CC(C)C)c(CN2CCCC2)c1C(=O)O", "inhibition": "3.08%"}, {"compound": "CC(C)(CNC(=O)c1cc(=O)[nH]c2ccccc12)N1CCOCC1", "inhibition": "-7.73%"}, {"compound": "Nc1cc(C(F)(F)F)ccc1N1CCOCC1", "inhibition": "11.6%"}, {"compound": "C/C=C/C=C/C(=O)OCC(=O)Nc1ccc(Cl)cc1", "inhibition": "15.8%"}, {"compound": "CN1c2ccccc2-c2nc3ccccc3n2C1c1ccco1", "note": "(stereo not drawn)", "inhibition": "42.1% (active)"}, {"compound": "Cc1nc2nc(C)c(CCC(=O)N3CCN(c4ccccc4)CC3)c(C)n2n1", "inhibition": "1.14%"}, {"compound": "CCN(CC)c1ccc(C2C3CCCCC3(O)CCN2CC(=O)Nc2ccccc2)cc1", "note": "(stereo not drawn)", "inhibition": "-17.2%"}, {"compound": "O=C1Oc2ccccc2C(=O)/C1=C/c1ccccc1O", "inhibition": "62.2% (active)"}, {"compound": "COc1ccc(NC(=O)NCCN2CCN(c3ccc(C)cc3)CC2)c(Cl)c1", "inhibition": "-2.17%"}, {"compound": "COC(=O)/C=C/C(=O)NCc1ccco1", "inhibition": "-3.84%"}, {"compound": "Cc1cccc(NC(=O)C2CCCN(C(=O)Nc3ccc(F)cc3)C2)c1C", "note": "(stereo not drawn)", "inhibition": "-25.6%"}, {"compound": "O=C(CNC(=O)c1ccccc1)NCC(=O)OCc1ccc(Cl)cc1", "inhibition": "-23.2%"}, {"compound": "CC(C)(C)NC(=O)NC(=O)COC(=O)C1c2ccccc2Oc2ccccc21", "inhibition": "23.3%"}, {"compound": "Cn1c(=O)[nH]c(=O)c2c1nc(N1CCN(C(c3ccccc3)c3ccccc3)CC1)n2CCO", "inhibition": "10.4%"}, {"compound": "COc1ccc(S(=O)(=O)NCc2cccnc2)cc1NC(=O)c1ccc(C)cc1", "inhibition": "8.35%"}, {"compound": "Cc1c(C)n2c(SCC(=O)N3CCCC3)nnc2[nH]c1=O", "inhibition": "0.597%"}, {"compound": "CCCCCCCCCCCCCCCC(=O)OC/C=C(C)/C=C/C=C(C)/C=C/C1=C(C)CCCC1(C)C", "inhibition": "40.7% (active)"}, {"compound": "CN(C)c1ccc(/C=C/C(=O)c2ccc(C(C)(C)C)cc2)cc1[N+](=O)[O-]", "inhibition": "27.1%"}, {"compound": "CC(c1ccco1)N(C(=O)Nc1ccccc1)C1CCCCC1", "note": "(stereo not drawn)", "inhibition": "48.1% (active)"}, {"compound": "CCC(=O)Nc1cccc(C2=NOC3(C2)C[C@@H](C(N)=O)N(C(=O)c2cc([N+](=O)[O-])cc([N+](=O)[O-])c2C)C3)c1", "note": "(stereo partly drawn)", "inhibition": "9.39%"}, {"compound": "CCCNC(=O)c1ccc(N2CCC3(CC2)CC(c2ccc(Cl)cc2)=NO3)c([N+](=O)[O-])c1", "inhibition": "7.65%"}, {"compound": "CCOCCn1c(-c2ccccc2)nc2ccccc21", "inhibition": "-13.4%"}, {"compound": "COc1ccccc1Cn1c(C)nnc1-c1cnn(C)c1N", "inhibition": "9.92%"}, {"compound": "Cc1ccc(OC(=O)c2c(C)nn(-c3ccccc3)c2C)cc1", "inhibition": "25.6%"}, {"compound": "Cc1cccc(-n2ncc(Cl)c(Cl)c2=O)c1", "inhibition": "-25.8%"}, {"compound": "Nc1nc(-c2sc3nc4c(cc3c2N)CCCC4)nc(N2CCOCC2)n1", "inhibition": "27.8%"}, {"compound": "O=C1COc2ccc(NC(=O)N3CCN(c4ccc(F)cc4)CC3)cc2N1", "inhibition": "-1.3%"}, {"compound": "CC(C)CN(C(=O)COC(=O)c1ccc(Cl)c(N)c1)c1c(N)n(Cc2ccccc2)c(=O)[nH]c1=O", "inhibition": "2.64%"}, {"compound": "O=C(c1cc(C(=O)N2CCN(c3ccc(F)cc3)CC2)cc([N+](=O)[O-])c1)N1CCN(c2ccc(F)cc2)CC1", "inhibition": "-17.5%"}, {"compound": "O=C(CSc1nnc(CN2CCCC2)n1-c1ccc(F)cc1)c1ccc2c(c1)OCO2", "inhibition": "14.8%"}, {"compound": "CCCCNC(=O)C(C)N(CCN(C)C)C(=O)CCCN1C(=O)NC(c2ccc(Cl)cc2)C(C(=O)OCc2ccccc2)=C1C", "note": "(stereo not drawn)", "inhibition": "6.33%"}]}]}
